# Reference: the supplement of paper PMC8728848
# The sample as a whole holds a higher share of the strongest signals than the screen did.
# Key:
# Assay in all cases: glycan array binding signal (z-score within array); higher = stronger binding
# Conditions in all cases: glycan notation: IUPAC condensed, linker removed
# [1] = target: Fuc(a1-2)Gal(b1-3)GalNAc(a1-3)[Fuc(a1-2)]Gal(b1-4)Glc
# How it was run: (§1)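 The binding signal is a Z-score computed within each array and averaged over linkers. Arrays of the same protein sequence at different concentrations or buffers were also averaged together. Data originate from 3228 arrays in the Consortium for Functional Glycomics database, kept only where the protein sequence was available.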
# [2] = target: Fuc(a1-2)Gal(b1-3)GalNAc(b1-3)Gal
# How it was run: as §1
# [3] = target: Fuc(a1-2)Gal(b1-4)[Fuc(a1-3)]GlcNAc(b1-3)GalNAc
# How it was run: as §1
# [4] = target: Fuc(a1-2)[Gal(a1-3)]Gal(b1-3)GlcNAc
# How it was run: as §1
# [5] = target: Fuc(a1-2)[Gal(a1-3)]Gal(b1-4)GlcNAc(b1-2)Man
# How it was run: as §1
# [6] = target: Fuc(a1-2)[GalNAc(a1-3)]Gal(b1-3)GlcNAc(b1-6)GalNAc
# How it was run: as §1
# [7] = target: Fuc(a1-3)[Gal(b1-4)]GlcNAc
# How it was run: as §1
# [8] = target: Fuc(a1-3)[GalNAc(b1-4)]GlcNAc
# How it was run: as §1
# [9] = target: Gal(b1-3)GlcNAc(b1-3)Gal(b1-4)GlcNAc(b1-2)Man(a1-3)[Gal(b1-3)GlcNAc(b1-3)Gal(b1-4)GlcNAc(b1-2)Man(a1-6)]Man(b1-4)GlcNAc(b1-4)GlcNAc
# How it was run: as §1
# Gal(b1-4)GlcNAc = target: Gal(b1-4)GlcNAc
# How it was run: as §1
# [10] = target: Gal(b1-4)GlcNAc(b1-2)Man(a1-3)[Gal(b1-4)GlcNAc(b1-2)Man(a1-6)]Man(b1-4)GlcNAc(b1-4)[Fuc(a1-6)]GlcNAc
# How it was run: as §1
# [11] = target: Gal(b1-4)GlcNAc(b1-2)[Gal(b1-4)GlcNAc(b1-6)]Man(a1-6)[Gal(b1-4)GlcNAc(b1-2)Man(a1-3)]Man(b1-4)GlcNAc(b1-4)[Fuc(a1-6)]GlcNAc
# How it was run: as §1
# [12] = target: Gal(b1-4)GlcNAc(b1-3)Gal(b1-4)GlcNAc(b1-2)[Gal(b1-4)GlcNAc(b1-3)Gal(b1-4)GlcNAc(b1-6)]Man(a1-6)[Gal(b1-4)GlcNAc(b1-3)Gal(b1-4)GlcNAc(b1-2)Man(a1-3)]Man(b1-4)GlcNAc(b1-4)GlcNAc
# How it was run: as §1
# [13] = target: Gal(b1-4)GlcNAc(b1-3)Gal(b1-4)GlcNAc(b1-3)Gal(b1-4)GlcNAc(b1-3)Gal(b1-4)GlcNAc(b1-3)Gal(b1-4)GlcNAc(b1-2)Man(a1-3)[Gal(b1-4)GlcNAc(b1-3)Gal(b1-4)GlcNAc(b1-3)Gal(b1-4)GlcNAc(b1-3)Gal(b1-4)GlcNAc(b1-3)Gal(b1-4)GlcNAc(b1-2)Man(a1-6)]Man(b1-4)GlcNAc(b1-4)GlcNAc
# How it was run: as §1
# [14] = target: Gal(b1-4)GlcNAc(b1-3)Gal(b1-4)GlcNAc(b1-3)Gal(b1-4)GlcNAc(b1-3)Gal(b1-4)GlcNAc(b1-3)Gal(b1-4)GlcNAc(b1-2)[Gal(b1-4)GlcNAc(b1-3)Gal(b1-4)GlcNAc(b1-3)Gal(b1-4)GlcNAc(b1-3)Gal(b1-4)GlcNAc(b1-3)Gal(b1-4)GlcNAc(b1-6)]Man(a1-6)[Gal(b1-4)GlcNAc(b1-3)Gal(b1-4)GlcNAc(b1-3)Gal(b1-4)GlcNAc(b1-3)Gal(b1-4)GlcNAc(b1-3)Gal(b1-4)GlcNAc(b1-2)Man(a1-3)]Man(b1-4)GlcNAc(b1-4)[Fuc(a1-6)]GlcNAc
# How it was run: as §1
# [15] = target: Gal3S(b1-3)[Fuc(a1-4)]GlcNAc
# How it was run: as §1
# Gal6S(b1-4)Glc6S = target: Gal6S(b1-4)Glc6S
# How it was run: as §1
# [16] = target: GalNAc(b1-3)Gal(a1-4)Gal(b1-4)GlcNAc
# How it was run: as §1
# [17] = target: Glc(a1-4)Glc(a1-4)Glc(a1-4)Glc
# How it was run: as §1
# [18] = target: GlcNAc(a1-4)Gal(b1-4)GlcNAc
# How it was run: as §1
# [19] = target: GlcNAc(b1-2)[GlcNAc(b1-6)]Man(a1-6)[GlcNAc(b1-2)Man(a1-3)]Man(b1-4)GlcNAc(b1-4)[Fuc(a1-6)]GlcNAc
# How it was run: as §1
# [20] = target: GlcNAc(b1-3)Gal(b1-4)GlcNAc(b1-3)Gal(b1-4)GlcNAc(b1-2)Man(a1-3)[GlcNAc(b1-3)Gal(b1-4)GlcNAc(b1-3)Gal(b1-4)GlcNAc(b1-2)Man(a1-6)]Man(b1-4)GlcNAc(b1-4)GlcNAc
# How it was run: as §1
# [21] = target: GlcNAc(b1-3)Gal(b1-4)GlcNAc(b1-3)Gal(b1-4)GlcNAc(b1-2)Man(a1-3)[GlcNAc(b1-3)Gal(b1-4)GlcNAc(b1-3)Gal(b1-4)GlcNAc(b1-2)Man(a1-6)]Man(b1-4)GlcNAc(b1-4)[Fuc(a1-6)]GlcNAc
# How it was run: as §1
# [22] = target: GlcNAc(b1-3)Gal(b1-4)GlcNAc(b1-3)Gal(b1-4)GlcNAc(b1-3)Gal(b1-4)GlcNAc(b1-2)Man(a1-3)[GlcNAc(b1-3)Gal(b1-4)GlcNAc(b1-3)Gal(b1-4)GlcNAc(b1-3)Gal(b1-4)GlcNAc(b1-2)Man(a1-6)]Man(b1-4)GlcNAc(b1-4)[Fuc(a1-6)]GlcNAc
# How it was run: as §1
# [23] = target: GlcNAc(b1-4)GlcNAc(b1-4)GlcNAc(b1-4)GlcNAc(b1-4)GlcNAc(b1-4)GlcNAc
# How it was run: as §1
# GlcNAc(b1-6)GalNAc = target: GlcNAc(b1-6)GalNAc
# How it was run: as §1
# [24] = target: Man(a1-2)Man(a1-6)[Man(a1-3)]Man(a1-6)[Man(a1-2)Man(a1-2)Man(a1-3)]Man(b1-4)GlcNAc(b1-4)GlcNAc
# How it was run: as §1
# [25] = target: Neu5Ac(a2-3)Gal(b1-3)GalNAc(b1-4)[Neu5Ac(a2-8)Neu5Ac(a2-3)]Gal(b1-4)Glc
# How it was run: as §1
# [26] = target: Neu5Ac(a2-3)Gal(b1-3)GlcNAc
# How it was run: as §1
# [27] = target: Neu5Ac(a2-3)Gal(b1-3)[GlcNAc(b1-6)]GalNAc
# How it was run: as §1
# [28] = target: Neu5Ac(a2-3)Gal(b1-3)[Neu5Ac(a2-6)]GlcNAc(b1-3)[Fuc(a1-3)[Gal(b1-4)]GlcNAc(b1-6)]Gal(b1-4)Glc
# How it was run: as §1
# [29] = target: Neu5Ac(a2-3)Gal(b1-3)]Neu5Ac(a2-3)Gal(b1-4)]GlcNAc
# How it was run: as §1
# [30] = target: Neu5Ac(a2-3)Gal(b1-4)GlcNAc(b1-3)Gal(b1-4)GlcNAc(b1-3)Gal(b1-4)GlcNAc
# How it was run: as §1
# [31] = target: Neu5Ac(a2-3)Gal(b1-4)[Fuc(a1-3)]GlcNAc(b1-3)GalNAc
# How it was run: as §1
# [32] = target: Neu5Ac(a2-3)[Neu5Ac(a2-6)]GalNAc
# How it was run: as §1
# [33] = target: Neu5Ac(a2-6)Gal(b1-4)GlcNAc(b1-2)[Neu5Ac(a2-6)Gal(b1-4)GlcNAc(b1-4)]Man(a1-3)[GlcNAc(b1-4)][Neu5Ac(a2-6)Gal(b1-4)GlcNAc(b1-2)[Neu5Ac(a2-6)Gal(b1-4)GlcNAc(b1-6)]Man(a1-6)]Man(b1-4)GlcNAc(b1-4)GlcNAc
# How it was run: as §1
# [34] = target: Neu5Ac(a2-6)Gal(b1-4)GlcNAc(b1-2)[Neu5Ac(a2-6)Gal(b1-4)GlcNAc(b1-4)]Man(a1-3)[GlcNAc(b1-4)][Neu5Ac(a2-6)Gal(b1-4)GlcNAc(b1-4)Man(a1-6)]Man(b1-4)GlcNAc(b1-4)GlcNAc
# How it was run: as §1
# [35] = target: Neu5Ac(a2-6)Gal(b1-4)GlcNAc(b1-3)Gal(b1-4)GlcNAc(b1-3)GalNAc
# How it was run: as §1
# [36] = target: Neu5Ac(a2-6)Gal(b1-4)GlcNAc(b1-3)Gal(b1-4)[Fuc(a1-3)]GlcNAc(b1-3)Gal(b1-4)[Fuc(a1-3)]GlcNAc
# How it was run: as §1
# [37] = target: Neu5Ac(a2-6)GalNAc(b1-4)GlcNAc6S
# How it was run: as §1
# [38] = target: Neu5Ac(a2-8)Neu5Ac(a2-3)[Gal(b1-3)GalNAc(b1-4)]Gal(b1-4)Glc
# How it was run: as §1
# [39] = target: Neu5Gc(a2-3)Gal(b1-4)GlcNAc
# How it was run: as §1
# [40] = target: Neu5Gc(a2-3)Gal(b1-4)GlcNAc(b1-3)Gal(b1-4)GlcNAc(b1-2)Man(a1-3)[Neu5Gc(a2-3)Gal(b1-4)GlcNAc(b1-3)Gal(b1-4)GlcNAc(b1-2)Man(a1-6)]Man(b1-4)GlcNAc(b1-4)GlcNAc
# How it was run: as §1
# Neu5Gc(a2-6)GalNAc = target: Neu5Gc(a2-6)GalNAc
# How it was run: as §1
# [41] = target: Neu5Gc(a2-8)Neu5Gc(a2-3)Gal(b1-4)GlcNAc(b1-3)Gal(b1-4)GlcNAc
# How it was run: as §1
binder,measurement,setting,value
CTAEGIKKFEGDGYELFKDNFPAGEKFDNDDTNDQFYTVIF [MUB40 (Lactobacillus reuteri)],glycan array binding signal (z-score),[1],-0.41
same,glycan array binding signal (z-score),[2],-0.251
same,glycan array binding signal (z-score),[3],3.56
same,glycan array binding signal (z-score),[4],-0.002
same,glycan array binding signal (z-score),[5],2.44
same,glycan array binding signal (z-score),[6],-0.425
same,glycan array binding signal (z-score),[7],0.464
same,glycan array binding signal (z-score),[8],-0.365
same,glycan array binding signal (z-score),[9],4.29
same,glycan array binding signal (z-score),Gal(b1-4)GlcNAc,-0.134
same,glycan array binding signal (z-score),[10],-0.425
same,glycan array binding signal (z-score),[11],0.328
same,glycan array binding signal (z-score),[12],-0.339
same,glycan array binding signal (z-score),[13],3.44
same,glycan array binding signal (z-score),[14],2.67
same,glycan array binding signal (z-score),[15],0.295
same,glycan array binding signal (z-score),Gal6S(b1-4)Glc6S,-0.817
same,glycan array binding signal (z-score),[16],-0.189
same,glycan array binding signal (z-score),[17],-0.331
same,glycan array binding signal (z-score),[18],-0.247
same,glycan array binding signal (z-score),[19],0.341
same,glycan array binding signal (z-score),[20],1.03
same,glycan array binding signal (z-score),[21],2.39
same,glycan array binding signal (z-score),[22],4.26
same,glycan array binding signal (z-score),[23],-0.138
same,glycan array binding signal (z-score),GlcNAc(b1-6)GalNAc,-0.355
same,glycan array binding signal (z-score),[24],-0.33
same,glycan array binding signal (z-score),[25],1.18
same,glycan array binding signal (z-score),[26],-0.358
same,glycan array binding signal (z-score),[27],1.11
same,glycan array binding signal (z-score),[28],-0.114
same,glycan array binding signal (z-score),[29],-0.307
same,glycan array binding signal (z-score),[30],1.72
same,glycan array binding signal (z-score),[31],0.351
same,glycan array binding signal (z-score),[32],1.33
same,glycan array binding signal (z-score),[33],0.5
same,glycan array binding signal (z-score),[34],-0.219
same,glycan array binding signal (z-score),[35],3.03
same,glycan array binding signal (z-score),[36],1.24
same,glycan array binding signal (z-score),[37],2.71
same,glycan array binding signal (z-score),[38],-0.27
same,glycan array binding signal (z-score),[39],2.42
same,glycan array binding signal (z-score),[40],2.75
same,glycan array binding signal (z-score),Neu5Gc(a2-6)GalNAc,0.011
same,glycan array binding signal (z-score),[41],2.42
